From ChEMBL document CHEMBL5308541, “MAIP: An Open-Source Tool to Enrich High-Throughput Screening Output and Identify Novel, Druglike Molecules with Antimalarial Activity” (ACS Med Chem Lett, 2023) come the findings set out here.

The structures appear in SMILES notation. Among all 4,800 compounds or so, about 410 (8.5%) showed an effect of 50% or more. This excerpt belongs to a sample that is enriched for strong results.

The assay has as its system Plasmodium falciparum. The experiment in a line: Confirmatory screen in NF54 pLDH assay, in single point, at 2uM, 72h. It is filed as functional, Erythrocyte. The settings on record: timepoint 72 hour.
The % Inhibition is the drop in the measured response relative to a control, in per cent. As to `Oc1cccc2c1CCC[C@@H]2NCc1ccc2occc2c1`, the “% Inhibition” value stood at 55%. In the case of `CCN(Cc1cnn(-c2cccc(Cl)c2)c1)CC1CCN(C2CCN(C)CC2)CC1`, the “% Inhibition” value amounted to 92%. The same measure for `Cc1nc(N2CCN(C)CC2)cc(N2CCN(S(=O)(=O)c3ccccc3C(F)(F)F)CC2)n1`: 56%; for `CN1CCC(N2CCC(NC(=O)c3ccc(S(=O)(=O)N(C)C4CCCCC4)cc3)CC2)CC1`: 39%.

As for `N#Cc1ccc(N2C[C@H](COCC3CC3)C3(CCN(Cc4cccc(O)c4)CC3)C2)cc1C(F)(F)F`, the “% Inhibition” value is 89%.

Regarding `CC(C)(C)n1ncc2c(NCc3ccc4cccnc4c3O)ncnc21`, the “% Inhibition” value was 37%. As for `COc1ccc2[nH]cc(-c3ccc(N)nc3)c2c1`, the “% Inhibition” value worked out at -21%. For `CCc1ccc2ncnc(NCCCN3CCN(CCO)CC3)c2c1`, the “% Inhibition” value worked out at 85%. As for `Cc1ccccc1-c1cccc(N2CCC(NCC3CCNCC3)CC2)c1`, the “% Inhibition” value is 100%. Take `CN(C[C@H](O)COc1ccccc1CN1CCC(c2ccncc2)CC1)C1CCCCC1`: the “% Inhibition” value is given as 84%.

For `Cc1cc(NCCCN2CCC[C@H](O)C2)c2cc(F)ccc2n1`, the “% Inhibition” value stood at 31%. In the case of `CCN1CCC[C@H](Nc2cccc(-n3ccnc3)n2)C1`, the “% Inhibition” value was determined as 32%.

As to `Cc1cc(F)ccc1N1CCC(NCCCNc2cccnc2)CC1`, the “% Inhibition” value is reported as -2%.

Consider `CN([C@@H](c1ccccc1)c1ccccc1Br)S(=O)(=O)c1c[nH]c2ncccc12`, for which the “% Inhibition” value is 67%.

Take `CCc1oc2ccccc2c1CNC[C@H](O)c1ccc(Cl)cc1`: the “% Inhibition” value is listed as 99%. Take `Cc1ccn2cc(-c3ccc(N4CCC(NCc5cccnc5)CC4)cc3)nc2c1`: the “% Inhibition” value turned out to be 102%. The result for `O=C1CN(C(=O)c2ccnc3ccccc23)CCN1Cc1ccccc1F` reads 63%; that for `FC(F)(F)c1ccc(N2CCC[C@H](NC3CCN(Cc4ccco4)CC3)C2)nc1`, 38%. On to `c1ccc(CNc2ccc(-c3noc(C45CCCN(CCC4)C5)n3)cn2)cc1`, for which the “% Inhibition” value was determined as 99%. `Fc1cccc(Cl)c1CN1CCC(NC[C@H]2CCCOC2)CC1`: the “% Inhibition” value is on record as 21%.

For the compound `CCNc1cc(C)nc(NCCNC(=O)Nc2cc(F)cc(F)c2)n1`, the “% Inhibition” value is 92%. For `Cc1ccc2nc(CCCNC3CCN(c4cc(C)nc(N)n4)CC3)oc2c1`, the “% Inhibition” value is 59%. `Cc1ccc2[nH]c(CNC[C@@H](CO)C3CCC3)cc2c1C`: the “% Inhibition” value is recorded as 80%. In the case of `Brc1ccc2[nH]c3c(c2c1)CCCC3NC1CCc2[nH]cnc2C1` (stereo not given), the “% Inhibition” value is 104%.

Consider `N[C@H]1CC[C@@H](NC2CCN(c3ccc(F)c(F)c3)CC2)CC1`, for which the “% Inhibition” value is recorded as 35%. The result for `O=C(Nc1cnc2c(c1)COCC2)c1cc2c(OC(F)(F)F)cccc2[nH]1` reads 102%. Regarding `c1cc(CNC2CCN(C[C@H]3CCOC3)CC2)c2cc[nH]c2c1`, the “% Inhibition” value is on record as -13%.

As to `O=C(NCCN1CCCCC1)c1cccc(-c2cnc3ccc(F)cn23)c1`, the “% Inhibition” value is 21%. For `FC(F)(F)c1ccc(-c2c(-c3ccccc3)ncn2Cc2ncn[nH]2)cc1`, the “% Inhibition” value was found to be 7%.

Take `O=C(NCC1CC1)c1cc2c(OCc3ccc(Cl)cc3)cccc2[nH]1`: the “% Inhibition” value was determined as 53%. The same measure for `CCCc1cccc(CNC2CCN(C3CCN(C)CC3)CC2)c1`: 71%; for `COCCCN1CCC(Nc2ncnc3cc(C)c(C)cc23)CC1`: 94%; for `CC1(N2CCC2)CCC(NC[C@H]2CCN(Cc3ccccc3)C2)CC1` (stereo not given in full): 66%. Consider `c1ccc(CCC23CN(Cc4ccccn4)CC2CN(Cc2ccns2)C3)cc1` (stereo not given), for which the “% Inhibition” value is 88%. For the compound `Nc1cc(N2CCC(c3nc4cc(F)ccc4[nH]3)CC2)nc(N2CCOCC2)n1`, the “% Inhibition” value turned out to be 42%. As to `COC(CN(Cc1nc(N)nc(Nc2ccc(C)cc2)n1)Cc1nc(N)nc(Nc2ccc(C)cc2)n1)OC`, the “% Inhibition” value is recorded as 94%. Regarding `CN1CCN(CC2CCN(c3ccnc4ccccc34)CC2)CC1`, the “% Inhibition” value stood at 103%. Regarding `CC(C)CCOc1ccc2[nH]c(-c3cc(N4CCC[C@@H]4CS(C)(=O)=O)ccn3)cc2c1`, the “% Inhibition” value is 98%. Turning to `CNc1nc(N[C@H]2CCCN(Cc3ccc(Cl)cc3)C2)nc2c1CCC2`, the “% Inhibition” value was determined as 100%. The result for `Cc1cccc(Nc2ccnc(Nc3ccc(N4CCN(C)CC4)cc3)n2)c1` reads 99%; that for `Cc1cc(NC[C@H](O)COc2ccc(F)cc2)nc2ccccc12`, 81%. Regarding `CN(C)Cc1cccc(CCNCc2csc(-c3ccc(C(F)(F)F)cc3)n2)c1`, the “% Inhibition” value was found to be 88%. `C[C@@H](CNC1CCN(C2CCN(C)CC2)CC1)c1cccc(Cl)c1`: the “% Inhibition” value is given as 103%. The result for `CCCC(=O)NC1COCC1Cc1ccncc1` (stereo not given) reads 86%; that for `OCC1CCCN1CCCCNC1CC2(CCC2)Oc2ccccc21` (stereo not given), -5%. `Oc1ccc(OC(F)(F)F)cc1-c1ccc2nccn2n1`: the “% Inhibition” value was 92%. In the case of `CN1CCC(Oc2ccc(NC(=O)c3cn4ccnc4s3)cn2)CC1`, the “% Inhibition” value was determined as 92%.

In the case of `COCCN1CCC[C@H](CNCc2cnn(-c3ccc4ccccc4c3)c2)C1`, the “% Inhibition” value turned out to be 13%. Take `O=C(NCc1ccc(N2CCNCC2)c(F)c1)c1ccc(-c2noc(C(F)(F)F)n2)cc1`: the “% Inhibition” value turned out to be 54%. Consider `COc1ccc2nc(C)cc(NCc3cccc(NC(=O)c4ccco4)c3)c2c1`, for which the “% Inhibition” value was 105%.

Turning to `Cn1cncc1[C@@H]1CNC[C@H]1CNC(=O)c1ccccc1NC1CCCCC1`, the “% Inhibition” value is recorded as 73%.

On to `CC(C)c1ccc(-c2noc(CCN3CCN(CCCN(C)C)CC3)n2)cc1`, for which the “% Inhibition” value is 30%. The same measure for `c1ccc2c(Nc3ccc4[nH]cnc4c3)c3ccccc3nc2c1`: 102%. As to `CC(C)c1ccc(-c2nc(CN3CCCCC3)cc(CN3CCCCC3)c2O)cc1`, the “% Inhibition” value is 92%. Consider `Cc1ocnc1CNC[C@H](O)c1ccc(Cl)c(Cl)c1`, for which the “% Inhibition” value turned out to be 97%. For the compound `Cc1cc(C)c(CN2CCN(C)CC2)cc1CNCCCn1ccnc1C`, the “% Inhibition” value is given as 44%. In the case of `CN(C[C@H](O)COc1cccc(CNCCCOc2cccnc2)c1)C1CCCCC1`, the “% Inhibition” value was found to be 44%. Turning to `c1ccc(-c2nc3c(c(NCCNc4ncccn4)n2)CCC3)nc1`, the “% Inhibition” value is listed as 23%. On to `CCN1CCN(C[C@@H](C)CNCc2cc(-c3ccccc3)ccc2OC)CC1`, for which the “% Inhibition” value stood at -4%. `CN(C)CCN1CCC(CNCc2ccc3ncccc3c2)CC1`: the “% Inhibition” value turned out to be 29%.

On to `CCCN(CCN1CCN(CC)CC1)c1nc(-c2ccccn2)nc2c1CCC2`, for which the “% Inhibition” value is reported as 10%.

For the compound `CN1CCN(CCCCNC2CC3CCC(C2)N3Cc2ccccc2)CC1` (stereo not given), the “% Inhibition” value amounted to 41%. For the compound `Cc1noc(-c2ccnc(NC[C@@H](c3ccccn3)N3CCOCC3)c2)n1`, the “% Inhibition” value turned out to be 100%. For `c1ccc(CN2CCC(CCNC[C@@H]3CCCN4CCCC[C@H]34)CC2)cc1`, the “% Inhibition” value is 63%. Consider `CN1CCN(CCNC2CCN3CCCC3C2)C(c2ccccc2)C1` (stereo not given), for which the “% Inhibition” value turned out to be 28%.
